# Data: PubChem BioAssay (Tox21)
# Records with an inconclusive call do not appear. Values without a mark were called inactive. Calls follow the shape of the full dose curve.
# Experiment: qHTS assay to identify small molecule agonists of the NFkB signaling pathway - cell viability counter screen (AID 1159515); also: nearly all actives have a fitted effect of over 55% in size
# Conditions: NFkB-bla ME-180 viability, CellTiter-Glo luminescence, 5 h; series mostly up to 61 µM; activity, negative = cytotoxic: at the top concentration
# Procedure, shortened: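 5 hr compound treatment of NFkB-bla ME-180 cells (2,000/well, seeded overnight beforehand), followed by reporter substrate for 1.5 hr. CellTiter-Glo added afterward; luminescence after 30 min RT.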
# % is scaled to controls: 0 for no effect and ±100 for the full control effect.
row,Compound,"activity, negative = cytotoxic"
1,C1COCO1,-9.33%
2,O=S1OCCO1,2.02% [at 78.8 µM]
3,CNCCCC1c2ccccc2C=Cc2ccccc21,-8.36%
4,NC(=O)Cn1c(=O)cc(CCN2CCN(c3nccc4sccc34)CC2)c2ccc(F)cc21,-15.9%
5,O=C(N/N=C/c1ccc([N+](=O)[O-])o1)c1ccc(O)cc1,11.4%
6,CC(=O)Nc1ccccc1C,-12% [at 78.8 µM]
7,O=C(CCCN1CCC(O)(c2ccc(Br)cc2)CC1)c1ccc(F)cc1,-1.62%
8,CCOC(=N)CC(=O)OCC,-0.228%
9,Cc1cc(C(=C2C=CC(=Nc3ccc(S(=O)(=O)O)cc3S(=O)(=O)O)C=C2)c2ccc(Nc3ccc(S(=O)(=O)O)cc3)cc2)ccc1N,0.0028%
10,CCCCC(CC)C(=O)OCCOCCOCCOCCOC(=O)C(CC)CCCC (centres undefined),6.02%
11,CN1CCN(CCCN2c3ccccc3Sc3ccc(S(=O)(=O)N(C)C)cc32)CC1,-17.9%
12,CCCCN(CCCC)CCCOC(=O)c1ccc(N)cc1,5.08%
13,O=C(CCCCCCCCC#CI)Oc1ccccc1,-23.5%
14,CSc1ccc(Oc2ccc(S(N)(=O)=O)cc2CN(C)C)cc1C,-1.46%
15,CN(C(=O)C(Cl)Cl)c1ccc(OC(=O)c2ccco2)cc1,2.34%
16,CC1CN(c2cc3c(cc2F)c(=O)c(C(=O)O)cn3-c2ccc(F)cc2F)CCN1 (centres undefined),3.41% [at 6.95 µM]
17,CCC(C(=O)OCCOCCN(CC)CC)c1ccccc1 (centres undefined),-6.02%
18,C[C@@H]1C[C@H]2[C@@H]3CCC4=CC(=O)C=C[C@]4(C)[C@@]3(F)[C@@H](O)C[C@]2(C)[C@@]1(O)C(=O)CO,-25.3% [at 78.8 µM]
19,CCCCCCCCCCCC(=O)[O][Sn]([CH2]CCC)([CH2]CCC)[O]C(=O)CCCCCCCCCCC,3.23%
